Data taken from the supplement of paper PMC11732987, “Enantioselective OTUD7B fragment discovery through chemoproteomics screening and high-throughput optimisation” (Communications Chemistry, 2025).

What was measured:
Test in all cases: log2 ratio of Biotin-Ahx-Ub-VS probe labelling (fragment/DMSO); higher = less target engagement (more negative = stronger competition), active = hit call of the paper (q ≤ 0.05, log2 ratio ≤ -1)
Conditions in all cases: compound concentration: 200 uM; treatment time: 3 h
USP19 = molecular target: T1, USP19 (UniProt O94966)
T1 sequence (whole entry): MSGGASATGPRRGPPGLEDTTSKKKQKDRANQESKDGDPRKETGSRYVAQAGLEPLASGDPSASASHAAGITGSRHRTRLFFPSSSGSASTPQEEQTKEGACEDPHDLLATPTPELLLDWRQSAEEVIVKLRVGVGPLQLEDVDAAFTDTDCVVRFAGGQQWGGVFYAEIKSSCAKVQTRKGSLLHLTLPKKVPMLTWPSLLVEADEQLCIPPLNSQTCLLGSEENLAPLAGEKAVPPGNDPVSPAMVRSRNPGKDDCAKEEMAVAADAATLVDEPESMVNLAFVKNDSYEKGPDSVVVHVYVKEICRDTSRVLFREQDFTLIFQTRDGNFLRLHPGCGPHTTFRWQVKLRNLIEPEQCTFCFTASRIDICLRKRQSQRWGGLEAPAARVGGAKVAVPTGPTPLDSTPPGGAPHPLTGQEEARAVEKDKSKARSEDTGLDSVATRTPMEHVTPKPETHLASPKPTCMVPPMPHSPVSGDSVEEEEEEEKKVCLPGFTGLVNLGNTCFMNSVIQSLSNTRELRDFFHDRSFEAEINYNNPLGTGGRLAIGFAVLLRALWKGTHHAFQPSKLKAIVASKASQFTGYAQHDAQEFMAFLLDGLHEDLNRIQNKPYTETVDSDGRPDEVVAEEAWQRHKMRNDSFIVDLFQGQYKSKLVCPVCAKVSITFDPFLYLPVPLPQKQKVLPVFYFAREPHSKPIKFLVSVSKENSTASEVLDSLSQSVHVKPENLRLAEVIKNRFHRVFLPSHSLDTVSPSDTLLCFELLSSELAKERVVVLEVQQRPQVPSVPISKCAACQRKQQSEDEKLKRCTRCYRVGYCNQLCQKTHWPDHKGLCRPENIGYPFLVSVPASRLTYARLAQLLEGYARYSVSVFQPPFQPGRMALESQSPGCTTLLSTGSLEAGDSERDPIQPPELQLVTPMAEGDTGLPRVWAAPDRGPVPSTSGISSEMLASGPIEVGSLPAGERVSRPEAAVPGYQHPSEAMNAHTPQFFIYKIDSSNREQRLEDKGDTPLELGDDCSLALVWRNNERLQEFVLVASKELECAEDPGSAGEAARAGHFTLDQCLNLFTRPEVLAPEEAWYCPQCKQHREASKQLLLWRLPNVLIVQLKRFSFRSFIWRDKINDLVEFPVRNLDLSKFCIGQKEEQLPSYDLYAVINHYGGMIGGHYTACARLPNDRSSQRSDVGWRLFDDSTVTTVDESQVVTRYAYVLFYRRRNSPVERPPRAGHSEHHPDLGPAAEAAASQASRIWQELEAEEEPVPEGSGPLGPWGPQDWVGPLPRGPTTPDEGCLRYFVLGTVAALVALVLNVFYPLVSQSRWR
Procedure, shortened: (§1)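 Average log2 ratios of fragment over vehicle were obtained by unpaired t-test from global-median-normalised Spectronaut label-free quantities. Proteins with ≥2 unique peptides were included. HEK293T lysate (495 µg per sample) was treated in triplicate with fragment at 200 µM or vehicle for 3 h, then with Biotin-Ahx-Ub-VS at 0.5 µM final for 1 h, and labelled DUBs were NeutrAvidin-enriched and run by diaPASEF LC-MS/MS.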

USP24 = USP24 (UniProt Q9UPU5)
Procedure, shortened: as §1

USP25 = molecular target: T2, USP25 (UniProt Q9UHP3)
T2 sequence (whole entry): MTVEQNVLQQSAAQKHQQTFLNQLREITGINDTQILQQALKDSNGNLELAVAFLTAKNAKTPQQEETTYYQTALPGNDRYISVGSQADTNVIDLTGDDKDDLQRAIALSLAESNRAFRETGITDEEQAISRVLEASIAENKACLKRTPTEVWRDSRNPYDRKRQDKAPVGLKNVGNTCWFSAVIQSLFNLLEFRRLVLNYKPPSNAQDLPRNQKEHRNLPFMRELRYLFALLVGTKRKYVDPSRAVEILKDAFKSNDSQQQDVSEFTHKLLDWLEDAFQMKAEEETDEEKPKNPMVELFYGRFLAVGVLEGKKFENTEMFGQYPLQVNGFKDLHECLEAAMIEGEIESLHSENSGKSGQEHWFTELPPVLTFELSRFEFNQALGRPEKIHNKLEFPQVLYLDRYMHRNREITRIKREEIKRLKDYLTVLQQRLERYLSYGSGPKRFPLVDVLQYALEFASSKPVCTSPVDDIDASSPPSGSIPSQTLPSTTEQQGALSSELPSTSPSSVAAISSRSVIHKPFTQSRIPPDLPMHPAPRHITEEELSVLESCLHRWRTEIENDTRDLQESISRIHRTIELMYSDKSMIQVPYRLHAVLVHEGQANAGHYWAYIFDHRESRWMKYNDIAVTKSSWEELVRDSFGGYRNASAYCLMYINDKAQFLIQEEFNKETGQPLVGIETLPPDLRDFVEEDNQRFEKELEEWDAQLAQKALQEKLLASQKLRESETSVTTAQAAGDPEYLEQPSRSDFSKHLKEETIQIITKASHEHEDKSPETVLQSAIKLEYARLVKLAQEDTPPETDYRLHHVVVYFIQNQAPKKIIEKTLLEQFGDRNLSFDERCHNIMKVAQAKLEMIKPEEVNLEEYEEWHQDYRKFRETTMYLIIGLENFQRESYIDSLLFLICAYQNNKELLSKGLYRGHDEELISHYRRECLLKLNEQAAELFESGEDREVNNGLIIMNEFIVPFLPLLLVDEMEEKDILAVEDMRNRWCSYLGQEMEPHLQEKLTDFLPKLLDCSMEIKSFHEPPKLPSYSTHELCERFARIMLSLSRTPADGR
Procedure, shortened: as §1

USP28 = molecular target: T3, USP28 (UniProt Q96RU2)
T3 sequence (whole entry): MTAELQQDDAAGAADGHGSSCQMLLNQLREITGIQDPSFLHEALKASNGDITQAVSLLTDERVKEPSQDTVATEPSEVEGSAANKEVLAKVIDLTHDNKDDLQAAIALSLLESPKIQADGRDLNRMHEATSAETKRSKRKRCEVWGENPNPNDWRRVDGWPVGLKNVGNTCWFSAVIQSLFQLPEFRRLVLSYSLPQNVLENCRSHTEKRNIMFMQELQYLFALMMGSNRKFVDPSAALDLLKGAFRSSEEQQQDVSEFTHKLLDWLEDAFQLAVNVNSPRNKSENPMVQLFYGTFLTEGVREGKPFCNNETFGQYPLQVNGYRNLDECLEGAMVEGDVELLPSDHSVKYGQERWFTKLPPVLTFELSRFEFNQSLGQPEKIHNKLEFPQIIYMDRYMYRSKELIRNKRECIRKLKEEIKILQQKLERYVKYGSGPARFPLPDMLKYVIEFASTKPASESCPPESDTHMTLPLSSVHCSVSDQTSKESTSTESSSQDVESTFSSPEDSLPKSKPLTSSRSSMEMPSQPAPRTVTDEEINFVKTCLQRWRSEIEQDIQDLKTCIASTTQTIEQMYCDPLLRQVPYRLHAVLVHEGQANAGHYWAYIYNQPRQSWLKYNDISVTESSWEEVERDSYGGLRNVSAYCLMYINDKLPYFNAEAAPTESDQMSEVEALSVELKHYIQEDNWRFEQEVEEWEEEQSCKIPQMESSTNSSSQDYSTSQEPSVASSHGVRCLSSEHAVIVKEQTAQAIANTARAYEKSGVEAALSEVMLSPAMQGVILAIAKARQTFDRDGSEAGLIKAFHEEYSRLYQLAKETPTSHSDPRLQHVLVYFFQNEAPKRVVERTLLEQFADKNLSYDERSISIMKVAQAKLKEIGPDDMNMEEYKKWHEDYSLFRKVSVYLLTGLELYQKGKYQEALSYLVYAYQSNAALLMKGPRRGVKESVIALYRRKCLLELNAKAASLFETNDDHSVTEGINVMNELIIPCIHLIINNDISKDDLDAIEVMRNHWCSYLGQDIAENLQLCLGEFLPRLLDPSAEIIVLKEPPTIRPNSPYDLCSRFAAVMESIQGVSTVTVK
Procedure, shortened: as §1

Measured: log2 ratio of Biotin-Ahx-Ub-VS probe labelling

Sequence of USP24 (Q9UPU5 whole entry): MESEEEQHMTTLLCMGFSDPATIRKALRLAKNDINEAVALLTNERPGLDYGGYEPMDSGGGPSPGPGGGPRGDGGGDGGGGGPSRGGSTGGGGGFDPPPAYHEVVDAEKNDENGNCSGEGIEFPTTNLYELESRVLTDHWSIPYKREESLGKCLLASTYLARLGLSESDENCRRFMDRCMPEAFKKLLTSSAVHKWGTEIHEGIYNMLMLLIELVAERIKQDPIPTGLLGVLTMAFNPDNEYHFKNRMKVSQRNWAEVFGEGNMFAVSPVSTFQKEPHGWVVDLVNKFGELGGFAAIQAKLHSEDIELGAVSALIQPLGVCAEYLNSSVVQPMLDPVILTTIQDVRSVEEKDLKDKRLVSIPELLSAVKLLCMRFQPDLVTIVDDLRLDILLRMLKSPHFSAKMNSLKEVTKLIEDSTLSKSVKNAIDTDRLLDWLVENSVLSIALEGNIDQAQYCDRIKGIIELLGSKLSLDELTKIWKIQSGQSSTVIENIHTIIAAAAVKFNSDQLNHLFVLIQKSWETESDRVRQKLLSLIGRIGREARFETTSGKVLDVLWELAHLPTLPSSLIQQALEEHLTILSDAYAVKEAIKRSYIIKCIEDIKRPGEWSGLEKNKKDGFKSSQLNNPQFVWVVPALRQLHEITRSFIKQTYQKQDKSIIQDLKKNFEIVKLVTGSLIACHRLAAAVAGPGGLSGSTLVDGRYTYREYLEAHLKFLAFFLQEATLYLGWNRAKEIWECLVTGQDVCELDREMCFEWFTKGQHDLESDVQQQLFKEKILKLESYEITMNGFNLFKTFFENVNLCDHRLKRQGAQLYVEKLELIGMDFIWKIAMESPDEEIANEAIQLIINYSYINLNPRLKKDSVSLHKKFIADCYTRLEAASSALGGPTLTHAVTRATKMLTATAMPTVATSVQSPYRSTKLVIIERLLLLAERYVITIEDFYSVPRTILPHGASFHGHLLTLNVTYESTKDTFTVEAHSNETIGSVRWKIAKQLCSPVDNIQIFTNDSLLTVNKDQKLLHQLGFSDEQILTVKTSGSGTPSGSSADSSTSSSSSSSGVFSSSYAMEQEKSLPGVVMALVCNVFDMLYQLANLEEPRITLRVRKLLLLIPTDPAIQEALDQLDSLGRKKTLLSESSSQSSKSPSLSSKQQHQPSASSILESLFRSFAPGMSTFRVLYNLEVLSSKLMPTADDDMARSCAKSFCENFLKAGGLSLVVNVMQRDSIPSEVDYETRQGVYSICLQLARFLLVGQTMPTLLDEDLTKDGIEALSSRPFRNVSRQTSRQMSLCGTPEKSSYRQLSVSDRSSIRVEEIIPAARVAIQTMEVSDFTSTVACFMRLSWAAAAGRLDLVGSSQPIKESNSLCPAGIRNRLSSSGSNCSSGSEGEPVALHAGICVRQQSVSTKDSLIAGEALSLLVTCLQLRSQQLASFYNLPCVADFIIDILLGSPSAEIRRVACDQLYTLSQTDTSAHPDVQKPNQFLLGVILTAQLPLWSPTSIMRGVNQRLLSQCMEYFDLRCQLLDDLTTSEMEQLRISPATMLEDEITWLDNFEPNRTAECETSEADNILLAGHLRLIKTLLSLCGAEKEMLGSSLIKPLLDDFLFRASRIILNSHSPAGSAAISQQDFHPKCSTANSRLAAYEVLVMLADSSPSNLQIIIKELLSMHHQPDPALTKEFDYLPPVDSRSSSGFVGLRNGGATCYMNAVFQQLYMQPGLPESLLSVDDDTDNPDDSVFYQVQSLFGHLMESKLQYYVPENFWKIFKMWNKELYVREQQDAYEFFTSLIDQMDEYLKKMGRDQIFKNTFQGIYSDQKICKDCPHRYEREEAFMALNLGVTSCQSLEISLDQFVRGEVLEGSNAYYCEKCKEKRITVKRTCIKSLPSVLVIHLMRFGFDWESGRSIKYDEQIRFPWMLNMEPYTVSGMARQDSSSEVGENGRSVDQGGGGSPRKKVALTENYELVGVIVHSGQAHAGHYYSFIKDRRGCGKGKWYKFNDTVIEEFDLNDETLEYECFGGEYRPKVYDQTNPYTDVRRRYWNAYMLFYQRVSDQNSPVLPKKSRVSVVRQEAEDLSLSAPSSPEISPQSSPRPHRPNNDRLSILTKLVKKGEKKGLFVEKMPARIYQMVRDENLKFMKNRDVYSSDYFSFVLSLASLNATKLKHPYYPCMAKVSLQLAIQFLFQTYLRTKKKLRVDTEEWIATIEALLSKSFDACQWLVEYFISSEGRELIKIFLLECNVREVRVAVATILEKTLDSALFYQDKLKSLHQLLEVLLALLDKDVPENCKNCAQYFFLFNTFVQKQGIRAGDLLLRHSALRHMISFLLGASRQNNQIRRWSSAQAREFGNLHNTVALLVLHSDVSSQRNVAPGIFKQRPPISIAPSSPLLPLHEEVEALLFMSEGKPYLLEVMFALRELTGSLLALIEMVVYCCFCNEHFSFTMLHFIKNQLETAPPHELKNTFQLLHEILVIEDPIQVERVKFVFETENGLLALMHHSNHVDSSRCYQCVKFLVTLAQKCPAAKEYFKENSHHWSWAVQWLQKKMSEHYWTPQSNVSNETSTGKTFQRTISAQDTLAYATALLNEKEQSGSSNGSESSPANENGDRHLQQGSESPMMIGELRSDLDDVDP

Cc1cccnc1NC(=O)C1CCN(C(=O)CCl)CC1.Cl
inactive: USP19 -0.314 | USP24 -0.409 | USP25 -0.184 | USP28 -0.564
